In PubChem BioAssay (Tox21):
Results filed as inconclusive are left out. Calls of active or inactive are those of the source. Unless noted, calls follow the shape of the full dose curve.

Columns and labels:
[1] = Nuclear factor erythroid 2-related factor 2/antioxidant responsive element (Nrf2/ARE) small molecule agonists: qHTS cell viability counter screen in human keratinocytes (AID 1919968; active = well fitted curve in the direction sought with a large enough effect in the repeat runs; an effect the other way counts as inactive or inconclusive; also: nearly all actives have a fitted effect of over 55% in size)
Procedure, shortened: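 Stably transfected HaCaT (KeratinoSens), 1,500/well. Test agents in DMSO were applied for 23 h, 37 C/5% CO2. CellTiter-Fluor was incubated 1 h before the fluorescence read.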

[2] = Nuclear factor erythroid 2-related factor 2/antioxidant responsive element (Nrf2/ARE) small molecule agonists: luciferase reporter gene qHTS assay in human keratinocytes (AID 1919969); also: nearly all actives have a fitted effect of over 35% in size
[3] = molecular target: Gonadotropin-releasing hormone receptor (Homo sapiens) (UniProt P30968); test: Human gonadotropin-releasing hormone receptor (GnRHR) small molecule agonists, calcium flux assay in GnRHR-HEK293 cells (AID 1920063); also: nearly all actives have a fitted effect of over 35% in size
Procedure, shortened: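 Stable human GnRHR HEK293 line. 18 h plating, then calcium dye for 1 h at 37 C. Agonist-mode compound addition from DMSO stocks; fluorescence monitored 3 min.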

[4] = molecular target: KiSS-1 receptor (Homo sapiens) (UniProt Q969F8); test: Human kisspeptin (KISS1R) small molecule agonists, calcium flux assay in KISS1R-HEK293 cells (AID 1920064; active = well fitted curve in the direction sought with a large enough effect in the repeat runs; an effect the other way counts as inactive or inconclusive)
Procedure, shortened: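 After overnight (18 h) culture at 37 C/5% CO2, human KISS1R-HEK293 cells received calcium dye for 1 h, then test compound; emission at 540 nm (excitation 480 nm) was tracked for 3 min.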

[5] = G protein-coupled receptor (GPCR) small molecule agonists, calcium flux assay: HEK293 wild type cell line counter screen (AID 1920065)
Procedure, shortened: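 Following 18 h incubation at 37 C/5% CO2, plates got calcium dye for 1 h; compounds, ATP or DMSO were then pinned in and fluorescence followed kinetically (480/540 nm).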

[6] = p53 small molecule agonists, cell-based qHTS assay with human liver microsomes (AID 1963577);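 also: p53 response element beta-lactamase reporter cells with liver microsomes plus NADPH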
Procedure, shortened: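 16 h, 37 C exposure of p53RE-bla cells to compounds with human liver microsomes and NADPH (0.5 mg/mL final each); detection via LiveBLAzer mixture, 2 h dark at room temperature.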

[7] = p53 small molecule agonists, cell-based qHTS assay with rat liver microsomes (AID 1963578)
Procedure, shortened: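 With rat liver microsomes and NADPH present (0.5 mg/mL final each), p53RE-bla cells are treated with compound for 16 h at 37 C. LiveBLAzer detection mixture is then applied for 2 h at room temperature in the dark.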

[8] = p53 small molecule agonists, cell-based qHTS assay with human liver microsomes: qHTS cell viability counter screen (AID 1963579); also: nearly all actives have a fitted effect of over 45% in size
Procedure, shortened: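 In this multiplexed counter screen, the reporter plates were subsequently treated with CellTiter-Glo so that cell viability, reflected by luminescence, could be recorded for p53RE-bla cells dosed 16 h with compounds under microsomal activation (HLM and NADPH).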

[9] = p53 small molecule agonists, cell-based qHTS assay with rat liver microsomes: qHTS cell viability counter screen (AID 1963580); also: nearly all actives have a fitted effect of over 45% in size
Procedure, shortened: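 Cytotoxicity counter screen: intracellular ATP measured by CellTiter-Glo luminescence in the same wells as the beta-lactamase reporter read, on HCT-116 p53RE-bla cells exposed 16 h at 37 C to compounds with rat liver microsomes and NADPH, each 0.5 mg/mL final.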

[10] = p53 small molecule agonists, cell-based qHTS assay: qHTS cell viability counter screen (AID 1963581); also: nearly all actives have a fitted effect of over 45% in size
Procedure, shortened: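 qHTS counter screen: 16 h compound exposure at 37 C of p53RE-bla HCT-116 cells (4,000 per well, seeded 5 h prior), cell viability by ATP luminescence.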

[11] = p53 small molecule agonists, cell-based qHTS assay (AID 1963582; active = well fitted activation curve with a large enough effect in the signal ratio in the repeat runs, not every such curve was filed as active; the % refers to the signal ratio)
Procedure, shortened: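 Measured: fluorescence from cleaved LiveBLAzer substrate. System: p53RE-bla cells, 16 h compound treatment at 37 C, 2 h substrate step at room temperature.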

[12] = molecular target: 5-hydroxytryptamine receptor 2A (Homo sapiens) (UniProt P28223); test: 5-hydroxytryptamine receptor 2A (HTR2A) small molecule agonists, cell-based qHTS assay (AID 1963587); also: nearly all actives have a fitted effect of over 30% in size
Procedure, shortened: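 CHO cells stably expressing human HTR2A, plated 18 h, loaded with calcium dye 1 h at 37 C. Agonist mode: compounds added and intracellular calcium fluorescence recorded kinetically for 2 min at 1 sec intervals.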

[13] = molecular target: Muscarinic acetylcholine receptor M1 (Homo sapiens) (UniProt P11229); test: Cholinergic receptor muscarinic 1 (CHRM1) small molecule antagonists, cell-based qHTS assay (AID 1963588); also: nearly all actives have a fitted effect of over 40% in size
Procedure, shortened: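 Compounds were tested at 15 concentrations in three independent runs. Dye-loaded CHRM1-CHO cells were exposed 5 min at room temperature before stimulation by acetylcholine added at 50nM. Intracellular calcium was read kinetically on FDSS for 3 min.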

[14] = molecular target: Muscarinic acetylcholine receptor M1 (Homo sapiens) (UniProt P11229); test: Cholinergic receptor muscarinic 1 (CHRM1) small molecule agonists, cell-based qHTS assay (AID 1963589); also: nearly all actives have a fitted effect of over 35% in size
Procedure, shortened: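 Kinetic fluorescence (1 s intervals) of calcium-sensitive dye in human M1 CHO cells after compound addition; cells pre-incubated 18 h at 37 C/5% CO2 and dye-loaded 1 h.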

[15] = cAMP Responsive Elements (CRE) small molecule agonists, cell-based qHTS assay (AID 1963590)
Procedure, shortened: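 Test agents in DMSO were incubated 3 h at 37 C/5% CO2 with CRE-bla HEK 293T cells seeded 18 h earlier; LiveBLAzer B/G FRET substrate was added and read after 2 h at room temperature.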

[16] = cAMP Responsive Elements (CRE) small molecule antagonists, cell-based qHTS assay (AID 1963591; active = well fitted inhibition curve with a large enough effect in the signal ratio in the repeat runs, not every such curve was filed as active; the % refers to the signal ratio)
Procedure, shortened: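 Reporter line CRE-bla HEK 293T in dialyzed-FBS DMEM; cells preincubated 18 h, treated 3 h with compound plus NKH477 (0.25 uM final); LiveBLAzer FRET, 2 h RT.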

[17] = molecular target: Beta-2 adrenergic receptor (Homo sapiens) (UniProt P07550); test: Adrenergic beta2 receptor (ADRB2) small molecule antagonists, cell-based qHTS assay (AID 1963592); also: series mostly up to about 92 µM; nearly all actives have a fitted effect of over 50% in size
Procedure, shortened: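 Assay format: CHO-ADRB2 cells, 18-20hr seeding at 37C/5% CO2, then compound plus 1nM isoproterenol agonist mix for 0.5hr RT. Homogeneous time-resolved fluorescence cAMP detection after 1hr, expressed as 665/615 nm ratio.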

[18] = molecular target: Beta-2 adrenergic receptor (Homo sapiens) (UniProt P07550); test: Adrenergic beta2 receptor (ADRB2) small molecule agonists, cell-based qHTS assay (AID 1963593);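 also: CHO cells stably overexpressing human ADRB2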
Procedure, shortened: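 CHO cells stably over-expressing ADRB2 were plated overnight at 37C, then dosed with compounds plus a stimulation mix containing 100uM IBMX and 25uM Ro-20-1724 for 0.5hr at room temperature. cAMP was measured by HTRF competition, 1hr.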

[19] = molecular target: D(2) dopamine receptor (Homo sapiens) (UniProt P14416); test: Dopamine D2 receptor (DRD2) small molecule agonists, cell-based qHTS assay (AID 1963594); also: nearly all actives have a fitted effect of over 35% in size
Procedure, shortened: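 HEK293 cells stably expressing human DRD2, pre-treated with PDE inhibitor Ro20-1724 (0.1 mM final) and compound 10 min at room temperature, then stimulated with NKH477 (200nM […]) for 30 min. cAMP read by HTRF (665/620 nm).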

[20] = molecular target: D(2) dopamine receptor (Homo sapiens) (UniProt P14416); test: Dopamine D2 receptor (DRD2) small molecule antagonists, cell-based qHTS assay (AID 1963595; active = well fitted inhibition curve with a large enough effect in the signal ratio in the repeat runs, with a control signal flat; the % refers to the signal ratio; also: potency is read from the fitted curve at half-maximal effect)
Procedure, shortened: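 Readout: HTRF cAMP, cAMP-d2 competing with cellular cAMP for anti-cAMP cryptate, read after 1 h. Cells: DRD2-HEK293. Conditions: 0.1 mM Ro20-1724, 12 nM quinpirole, 200 nM NKH477, 30 min RT.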

Measured: Potency

KiSS-1 receptor (Homo sapiens), sequence (Q969F8 whole entry, looked up): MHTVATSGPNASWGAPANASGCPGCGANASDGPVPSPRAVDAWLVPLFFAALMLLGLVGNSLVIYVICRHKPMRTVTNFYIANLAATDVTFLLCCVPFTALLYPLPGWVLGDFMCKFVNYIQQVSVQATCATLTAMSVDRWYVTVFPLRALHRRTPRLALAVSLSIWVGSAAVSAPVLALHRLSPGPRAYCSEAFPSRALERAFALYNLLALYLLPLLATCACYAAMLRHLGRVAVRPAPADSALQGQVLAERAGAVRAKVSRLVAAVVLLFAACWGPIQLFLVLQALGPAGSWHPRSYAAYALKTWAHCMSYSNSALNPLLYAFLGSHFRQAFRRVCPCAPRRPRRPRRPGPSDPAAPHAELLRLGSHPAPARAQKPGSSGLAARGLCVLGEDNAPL
Beta-2 adrenergic receptor (Homo sapiens), sequence (P07550 whole entry, looked up): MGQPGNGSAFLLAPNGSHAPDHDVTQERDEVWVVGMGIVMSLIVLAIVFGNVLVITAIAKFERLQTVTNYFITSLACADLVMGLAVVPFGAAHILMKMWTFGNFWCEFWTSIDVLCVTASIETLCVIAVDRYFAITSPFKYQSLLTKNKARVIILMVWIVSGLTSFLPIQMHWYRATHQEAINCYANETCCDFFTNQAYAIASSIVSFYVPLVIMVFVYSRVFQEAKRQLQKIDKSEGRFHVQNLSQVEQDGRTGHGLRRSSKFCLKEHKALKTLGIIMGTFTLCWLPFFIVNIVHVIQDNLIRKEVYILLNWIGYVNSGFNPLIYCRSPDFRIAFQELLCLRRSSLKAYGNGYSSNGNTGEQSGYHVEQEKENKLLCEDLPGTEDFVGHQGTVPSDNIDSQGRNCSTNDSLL
5-hydroxytryptamine receptor 2A (Homo sapiens), sequence (P28223 whole entry, looked up): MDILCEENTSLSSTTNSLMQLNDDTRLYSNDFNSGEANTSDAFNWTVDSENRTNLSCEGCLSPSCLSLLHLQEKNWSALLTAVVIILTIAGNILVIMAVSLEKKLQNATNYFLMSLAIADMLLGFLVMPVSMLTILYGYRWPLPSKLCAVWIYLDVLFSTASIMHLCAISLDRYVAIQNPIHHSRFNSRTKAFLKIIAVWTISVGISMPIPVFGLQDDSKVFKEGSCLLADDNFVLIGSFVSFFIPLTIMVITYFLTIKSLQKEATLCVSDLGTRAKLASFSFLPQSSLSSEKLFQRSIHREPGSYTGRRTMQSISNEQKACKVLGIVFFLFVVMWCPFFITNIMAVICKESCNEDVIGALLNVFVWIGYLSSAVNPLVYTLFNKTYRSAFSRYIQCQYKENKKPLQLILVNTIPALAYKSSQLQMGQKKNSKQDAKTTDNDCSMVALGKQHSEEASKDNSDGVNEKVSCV
Muscarinic acetylcholine receptor M1 (Homo sapiens), sequence (P11229 whole entry, looked up): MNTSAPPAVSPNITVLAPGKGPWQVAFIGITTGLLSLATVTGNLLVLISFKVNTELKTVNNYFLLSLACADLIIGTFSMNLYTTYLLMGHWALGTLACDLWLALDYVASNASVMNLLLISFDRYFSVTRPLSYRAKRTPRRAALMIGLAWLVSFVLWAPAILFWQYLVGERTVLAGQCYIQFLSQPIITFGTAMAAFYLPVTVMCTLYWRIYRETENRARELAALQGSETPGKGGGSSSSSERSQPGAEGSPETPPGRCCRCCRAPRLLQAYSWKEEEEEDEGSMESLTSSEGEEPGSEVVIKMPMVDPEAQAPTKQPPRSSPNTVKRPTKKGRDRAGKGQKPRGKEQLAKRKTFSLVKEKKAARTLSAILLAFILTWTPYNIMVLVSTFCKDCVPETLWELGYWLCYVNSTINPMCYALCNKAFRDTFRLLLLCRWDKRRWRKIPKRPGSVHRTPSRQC
D(2) dopamine receptor (Homo sapiens), sequence (P14416 whole entry, looked up): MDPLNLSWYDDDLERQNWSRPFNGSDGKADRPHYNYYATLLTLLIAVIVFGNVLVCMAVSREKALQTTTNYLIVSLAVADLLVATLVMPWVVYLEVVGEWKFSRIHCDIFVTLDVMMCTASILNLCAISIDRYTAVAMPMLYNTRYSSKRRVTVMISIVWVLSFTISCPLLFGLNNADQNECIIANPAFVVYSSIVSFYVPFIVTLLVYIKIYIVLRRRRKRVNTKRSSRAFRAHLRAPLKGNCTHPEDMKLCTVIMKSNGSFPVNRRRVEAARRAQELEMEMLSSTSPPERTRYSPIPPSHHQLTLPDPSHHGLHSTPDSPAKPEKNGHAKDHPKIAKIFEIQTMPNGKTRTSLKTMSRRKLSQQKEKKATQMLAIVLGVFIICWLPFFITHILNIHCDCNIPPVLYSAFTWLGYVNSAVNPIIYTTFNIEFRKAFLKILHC
Gonadotropin-releasing hormone receptor (Homo sapiens), sequence (P30968 whole entry, looked up): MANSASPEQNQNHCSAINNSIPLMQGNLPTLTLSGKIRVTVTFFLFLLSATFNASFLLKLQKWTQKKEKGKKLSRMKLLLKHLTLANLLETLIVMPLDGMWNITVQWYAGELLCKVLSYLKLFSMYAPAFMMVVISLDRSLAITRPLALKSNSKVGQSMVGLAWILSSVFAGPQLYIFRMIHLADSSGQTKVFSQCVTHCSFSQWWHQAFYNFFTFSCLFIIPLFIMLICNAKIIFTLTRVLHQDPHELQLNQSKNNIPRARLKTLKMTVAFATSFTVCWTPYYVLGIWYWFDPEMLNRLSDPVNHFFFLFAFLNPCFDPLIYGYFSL

CCN(CC)CCNC(=O)c1cc(Br)c(N)cc1OC
inactive: [1] | [2] | [3] | [4] | [5] | [6] | [7] | [8] | [9] | [10] | [11] | [12] | [13] | [14] | [15] | [16] | [17] | [18] | [19]
active: [20] 376 nM

C#Cc1ccc(-c2ccccc2F)cc1
inactive: [1] | [2] | [3] | [4] | [5] | [6] | [7] | [8] | [9] | [10] | [11] | [12] | [13] | [14] | [15] | [17] | [18] | [19] | [20]

CN(C)CCN(C)CCN(C)C
inactive: [1] | [2] | [3] | [4] | [5] | [6] | [7] | [8] | [9] | [10] | [11] | [12] | [13] | [14] | [15] | [16] | [17] | [19] | [20]

CCCCCC[C@@H](CCC)C(=O)O
inactive: [1] | [2] | [3] | [4] | [5] | [6] | [7] | [8] | [9] | [10] | [11] | [12] | [13] | [14] | [15] | [16] | [18] | [19] | [20]

O=C(NC(Cc1cc(=O)[nH]c2ccccc12)C(=O)O)c1ccc(Cl)cc1 (stereo unspecified)
inactive: [1] | [2] | [3] | [4] | [5] | [6] | [7] | [8] | [9] | [10] | [11] | [12] | [13] | [14] | [15] | [16] | [17] | [19] | [20]
